# In the supplement of paper PMC11732987, “Enantioselective OTUD7B fragment discovery through chemoproteomics screening and high-throughput optimisation” (Communications Chemistry, 2025):
# Values without a mark were called inactive.
# Columns and labels:
# Experiment in all cases: log2 ratio of Biotin-Ahx-Ub-VS probe labelling (compound/DMSO); higher = less target engagement, active = hit call of the paper (q ≤ 0.05, log2 ratio ≤ -1)
# Conditions in all cases: treatment time: 3 h
# [1] = compound: ClCC(=O)NC1CCCc2ccccc12
# In short: (§1)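 DUBs in HEK293T lysate were labelled with Biotin-Ahx-Ub-VS (0.5 µM final, 1 h) after a 3 h treatment with compound at 50 or 200 µM or with DMSO, done in triplicate on 495 µg of lysate per sample. NeutrAvidin-enriched proteins were digested with LysC and trypsin and run by diaPASEF LC-MS/MS. Median-normalised label-free quantities gave average base-two log ratios of compound to DMSO by unpaired t-test, restricted to proteins with at least 2 unique peptides.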
# [2] = compound: ClCC(=O)NC1CCOc2ccc(Cl)cc12
# In short: as §1
# [3] = compound: ClCC(=O)NC1CCSc2ccccc12
# In short: as §1
# [4] = compound: ClCC(=O)N[C@H]1CCCc2ccccc12
# In short: as §1
# [5] = compound: Fc1ccc(N2CCN(c3nc4c(CN(C(CCl)=O)CC4)cn3)CC2)cc1.Cl.Cl
# In short: as §1
# UniProt Q9Y5K5, sequence (Q9Y5K5 whole entry): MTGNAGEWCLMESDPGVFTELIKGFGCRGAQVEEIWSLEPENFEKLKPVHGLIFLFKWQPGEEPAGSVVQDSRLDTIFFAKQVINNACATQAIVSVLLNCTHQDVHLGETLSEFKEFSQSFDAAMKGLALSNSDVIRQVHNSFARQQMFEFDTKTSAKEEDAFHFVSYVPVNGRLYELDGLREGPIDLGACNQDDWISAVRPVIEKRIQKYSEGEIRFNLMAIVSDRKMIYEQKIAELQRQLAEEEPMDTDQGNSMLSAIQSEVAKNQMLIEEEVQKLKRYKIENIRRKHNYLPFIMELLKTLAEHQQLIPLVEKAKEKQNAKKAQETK
# UniProt O15372, sequence (O15372 whole entry): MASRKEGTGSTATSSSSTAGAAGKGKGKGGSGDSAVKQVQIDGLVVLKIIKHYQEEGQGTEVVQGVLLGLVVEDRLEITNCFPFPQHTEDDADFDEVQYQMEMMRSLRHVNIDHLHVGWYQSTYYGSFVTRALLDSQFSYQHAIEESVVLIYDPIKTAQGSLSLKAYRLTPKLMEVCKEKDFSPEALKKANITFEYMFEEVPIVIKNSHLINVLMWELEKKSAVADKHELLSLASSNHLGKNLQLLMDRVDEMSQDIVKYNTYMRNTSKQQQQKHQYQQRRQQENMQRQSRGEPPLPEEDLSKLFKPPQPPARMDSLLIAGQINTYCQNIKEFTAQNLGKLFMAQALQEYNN
# UniProt Q9Y4E8, sequence (Q9Y4E8 whole entry): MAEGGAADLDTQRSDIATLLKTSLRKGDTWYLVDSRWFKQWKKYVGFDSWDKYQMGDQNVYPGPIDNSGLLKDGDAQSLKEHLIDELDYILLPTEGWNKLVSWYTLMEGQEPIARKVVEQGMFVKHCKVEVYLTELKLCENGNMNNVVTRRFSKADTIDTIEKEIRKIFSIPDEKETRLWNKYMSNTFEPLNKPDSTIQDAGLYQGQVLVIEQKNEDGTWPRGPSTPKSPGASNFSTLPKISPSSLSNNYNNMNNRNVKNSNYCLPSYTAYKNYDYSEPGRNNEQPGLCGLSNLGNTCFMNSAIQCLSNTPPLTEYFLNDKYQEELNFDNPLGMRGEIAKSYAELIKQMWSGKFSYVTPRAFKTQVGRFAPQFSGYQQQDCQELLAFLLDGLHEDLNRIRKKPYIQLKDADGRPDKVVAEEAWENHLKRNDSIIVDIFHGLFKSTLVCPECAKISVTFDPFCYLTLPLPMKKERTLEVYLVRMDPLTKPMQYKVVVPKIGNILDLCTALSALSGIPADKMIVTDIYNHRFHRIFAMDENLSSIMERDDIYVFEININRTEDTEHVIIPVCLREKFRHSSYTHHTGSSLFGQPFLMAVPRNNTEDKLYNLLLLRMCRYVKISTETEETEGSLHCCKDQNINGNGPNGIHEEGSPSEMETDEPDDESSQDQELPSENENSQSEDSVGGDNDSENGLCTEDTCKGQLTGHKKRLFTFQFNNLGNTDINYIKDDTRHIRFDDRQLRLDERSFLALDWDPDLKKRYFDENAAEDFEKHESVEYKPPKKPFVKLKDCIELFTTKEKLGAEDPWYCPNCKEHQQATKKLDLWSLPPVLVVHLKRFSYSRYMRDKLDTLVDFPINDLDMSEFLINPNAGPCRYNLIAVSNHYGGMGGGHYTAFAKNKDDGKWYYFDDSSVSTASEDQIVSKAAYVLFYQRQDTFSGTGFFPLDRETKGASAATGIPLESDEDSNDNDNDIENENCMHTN
# UniProt Q92560, sequence (Q92560 whole entry): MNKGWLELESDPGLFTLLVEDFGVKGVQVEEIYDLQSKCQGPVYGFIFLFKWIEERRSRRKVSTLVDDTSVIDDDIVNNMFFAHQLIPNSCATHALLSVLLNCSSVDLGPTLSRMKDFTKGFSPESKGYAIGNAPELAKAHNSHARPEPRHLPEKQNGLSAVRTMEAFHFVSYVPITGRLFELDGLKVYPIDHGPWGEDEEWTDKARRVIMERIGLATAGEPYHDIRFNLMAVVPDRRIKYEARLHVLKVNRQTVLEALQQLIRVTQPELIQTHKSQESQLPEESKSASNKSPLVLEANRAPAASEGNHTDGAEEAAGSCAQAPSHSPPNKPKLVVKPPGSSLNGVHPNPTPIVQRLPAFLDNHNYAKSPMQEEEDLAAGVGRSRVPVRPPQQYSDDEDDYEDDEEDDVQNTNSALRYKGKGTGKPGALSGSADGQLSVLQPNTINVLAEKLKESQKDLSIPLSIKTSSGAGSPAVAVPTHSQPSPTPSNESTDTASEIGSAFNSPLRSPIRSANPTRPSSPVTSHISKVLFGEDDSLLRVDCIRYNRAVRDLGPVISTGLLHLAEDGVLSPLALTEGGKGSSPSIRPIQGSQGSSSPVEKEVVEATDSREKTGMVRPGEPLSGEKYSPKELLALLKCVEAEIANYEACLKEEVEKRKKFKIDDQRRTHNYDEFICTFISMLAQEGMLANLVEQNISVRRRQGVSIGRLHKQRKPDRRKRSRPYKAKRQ
# UniProt Q86UV5, sequence (Q86UV5 whole entry): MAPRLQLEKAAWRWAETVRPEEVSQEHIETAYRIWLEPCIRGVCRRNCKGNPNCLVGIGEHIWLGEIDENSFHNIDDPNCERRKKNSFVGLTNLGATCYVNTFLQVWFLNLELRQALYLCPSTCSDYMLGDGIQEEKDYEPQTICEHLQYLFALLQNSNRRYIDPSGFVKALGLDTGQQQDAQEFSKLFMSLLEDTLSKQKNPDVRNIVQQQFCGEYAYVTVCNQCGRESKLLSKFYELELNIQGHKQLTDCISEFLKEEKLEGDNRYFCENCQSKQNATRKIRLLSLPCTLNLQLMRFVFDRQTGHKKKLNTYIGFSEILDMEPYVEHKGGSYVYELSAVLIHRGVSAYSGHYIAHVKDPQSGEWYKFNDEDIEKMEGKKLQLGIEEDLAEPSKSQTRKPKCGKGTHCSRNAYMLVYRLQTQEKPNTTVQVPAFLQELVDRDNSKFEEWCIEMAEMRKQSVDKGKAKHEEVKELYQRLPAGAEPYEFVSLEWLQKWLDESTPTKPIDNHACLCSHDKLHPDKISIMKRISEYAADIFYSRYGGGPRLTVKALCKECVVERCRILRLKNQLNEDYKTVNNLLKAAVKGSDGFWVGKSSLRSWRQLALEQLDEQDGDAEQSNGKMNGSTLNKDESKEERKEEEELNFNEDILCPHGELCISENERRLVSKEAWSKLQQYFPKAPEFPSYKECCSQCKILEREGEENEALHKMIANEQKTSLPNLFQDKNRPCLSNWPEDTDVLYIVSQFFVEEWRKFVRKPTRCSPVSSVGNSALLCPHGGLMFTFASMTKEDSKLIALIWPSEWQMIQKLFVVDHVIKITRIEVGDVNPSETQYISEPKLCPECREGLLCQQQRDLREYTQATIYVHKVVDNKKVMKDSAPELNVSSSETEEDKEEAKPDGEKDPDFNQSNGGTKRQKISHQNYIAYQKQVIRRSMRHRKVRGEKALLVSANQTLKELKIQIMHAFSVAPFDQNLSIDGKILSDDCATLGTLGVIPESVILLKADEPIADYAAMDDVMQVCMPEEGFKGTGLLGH
# UniProt P09936, sequence (P09936 whole entry, looked up): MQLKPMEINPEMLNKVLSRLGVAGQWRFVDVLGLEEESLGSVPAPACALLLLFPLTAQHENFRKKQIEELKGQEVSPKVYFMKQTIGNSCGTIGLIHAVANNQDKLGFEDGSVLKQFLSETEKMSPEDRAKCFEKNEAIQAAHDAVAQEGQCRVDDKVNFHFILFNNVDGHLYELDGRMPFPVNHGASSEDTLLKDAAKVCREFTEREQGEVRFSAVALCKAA
# UniProt Q9NP73, sequence (Q9NP73 whole entry): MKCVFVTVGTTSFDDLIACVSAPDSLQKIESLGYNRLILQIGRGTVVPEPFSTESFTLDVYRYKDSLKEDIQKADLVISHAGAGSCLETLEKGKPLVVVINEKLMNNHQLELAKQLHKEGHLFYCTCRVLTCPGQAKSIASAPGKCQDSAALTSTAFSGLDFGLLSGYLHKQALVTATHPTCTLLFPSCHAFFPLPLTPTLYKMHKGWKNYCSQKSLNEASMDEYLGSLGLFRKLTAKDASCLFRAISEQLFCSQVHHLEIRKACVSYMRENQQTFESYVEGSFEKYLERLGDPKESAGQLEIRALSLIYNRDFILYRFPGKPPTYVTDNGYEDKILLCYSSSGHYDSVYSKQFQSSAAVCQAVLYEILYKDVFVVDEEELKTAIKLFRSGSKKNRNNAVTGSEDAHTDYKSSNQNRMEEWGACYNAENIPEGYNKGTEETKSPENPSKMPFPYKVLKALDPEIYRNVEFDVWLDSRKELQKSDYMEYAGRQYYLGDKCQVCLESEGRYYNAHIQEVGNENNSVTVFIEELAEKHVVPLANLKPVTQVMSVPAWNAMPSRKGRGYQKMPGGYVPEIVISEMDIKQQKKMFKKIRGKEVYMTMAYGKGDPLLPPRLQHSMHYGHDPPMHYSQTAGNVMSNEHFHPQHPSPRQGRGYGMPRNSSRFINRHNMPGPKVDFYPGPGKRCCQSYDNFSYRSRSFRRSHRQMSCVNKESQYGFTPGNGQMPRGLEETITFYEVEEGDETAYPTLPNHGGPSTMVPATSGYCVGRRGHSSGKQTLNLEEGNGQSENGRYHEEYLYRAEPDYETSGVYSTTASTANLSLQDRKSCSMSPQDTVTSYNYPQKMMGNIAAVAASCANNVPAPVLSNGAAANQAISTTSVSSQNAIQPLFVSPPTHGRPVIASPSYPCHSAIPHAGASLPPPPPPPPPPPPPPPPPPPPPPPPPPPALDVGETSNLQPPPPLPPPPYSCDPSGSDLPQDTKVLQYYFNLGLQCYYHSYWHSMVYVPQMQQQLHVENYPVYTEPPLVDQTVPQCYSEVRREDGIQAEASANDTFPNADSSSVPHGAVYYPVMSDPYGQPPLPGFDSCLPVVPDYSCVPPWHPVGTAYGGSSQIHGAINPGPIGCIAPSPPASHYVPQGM
Target,log2 ratio of Biotin-Ahx-Ub-VS probe labelling ([1]; compound concentration: 50uM),log2 ratio of Biotin-Ahx-Ub-VS probe labelling ([1]; compound concentration: 200uM),log2 ratio of Biotin-Ahx-Ub-VS probe labelling ([2]; compound concentration: 50uM),log2 ratio of Biotin-Ahx-Ub-VS probe labelling ([2]; compound concentration: 200uM),log2 ratio of Biotin-Ahx-Ub-VS probe labelling ([3]; compound concentration: 50uM),log2 ratio of Biotin-Ahx-Ub-VS probe labelling ([3]; compound concentration: 200uM),log2 ratio of Biotin-Ahx-Ub-VS probe labelling ([4]; compound concentration: 50uM),log2 ratio of Biotin-Ahx-Ub-VS probe labelling ([4]; compound concentration: 200uM),log2 ratio of Biotin-Ahx-Ub-VS probe labelling ([5]; compound concentration: 50uM),log2 ratio of Biotin-Ahx-Ub-VS probe labelling ([5]; compound concentration: 200uM)
UniProt Q70EL2,0.0142,-0.673,-0.00989,-0.0714,0.0879,0.0524,0.0625,-0.323,-0.414,-0.995
USP9X (UniProt Q93008),-0.0287,-0.0252,-0.131,-0.237,0.0883,-0.151,0.0465,-0.214,-0.231,-1.53 (active)
USP48 (UniProt Q86UV5),0.13,0.0439,-0.0252,-0.167,0.207,-0.0233,-0.00252,-0.144,-0.0747,-0.125
EIF3H (UniProt O15372),-0.0316,-0.379,-0.141,-0.0932,-0.0985,-0.00068,-0.109,0.0728,0.0328,-0.126
UCHL5 (UniProt Q9Y5K5),-0.182,-0.0853,-0.308,-0.472,0.0503,-0.365,-0.0983,-0.443,-0.226,-1.37 (active)
UCHL1 (UniProt P09936),-0.0609,0.151,-0.516,-0.228,0.0655,-0.146,-0.0596,-0.223,0.0885,-0.474
USP15 (UniProt Q9Y4E8),-0.0996,-0.0168,-0.328,-0.255,0.00954,-0.189,-0.0873,-0.249,-0.441,-1.58 (active)
USP39 (UniProt Q53GS9),-0.167,-0.109,-0.269,-0.2,-0.0242,-0.138,0.0198,-0.0406,0.0915,-0.109
BAP1 (UniProt Q92560),-0.474,-1.23 (active),-1.05 (active),-2.38 (active),-0.619,-2.44 (active),-0.684,-1.69 (active),-0.262,-1.91 (active)
ALG13 (UniProt Q9NP73),0.298,0.114,0.599,0.0386,0.273,-0.0598,0.244,0.344,0.0824,0.24
USP8 (UniProt P40818),-0.193,-0.0275,-0.286,-0.268,0.0453,-0.166,-0.0844,-0.245,-0.136,-0.61
VCPIP1 (UniProt Q96JH7),-0.592,-1.1 (active),-0.668,-0.836,-0.427,-1.2 (active),-0.287,-0.962,-0.145,-0.737
